Experiments:
Assay in all cases: DAPPL (digital affinity profiling via proximity ligation, sequencing); 10 mM Tris-HCl pH 7.5, 50 mM NaCl, 1 mM DTT, 4% glycerol, room temperature, 30 min; GST-TFs on glutathione beads, 16-mer random dsDNA library, 0.1% formaldehyde crosslink after washing; high values mean tight binding
FLI1 = biological target: T1, FLI1 (Homo sapiens, UniProt Q01543 1-452); conditions: protein: recombinant; tags: N-terminal GST; dsDNA, one strand shown
T1 sequence: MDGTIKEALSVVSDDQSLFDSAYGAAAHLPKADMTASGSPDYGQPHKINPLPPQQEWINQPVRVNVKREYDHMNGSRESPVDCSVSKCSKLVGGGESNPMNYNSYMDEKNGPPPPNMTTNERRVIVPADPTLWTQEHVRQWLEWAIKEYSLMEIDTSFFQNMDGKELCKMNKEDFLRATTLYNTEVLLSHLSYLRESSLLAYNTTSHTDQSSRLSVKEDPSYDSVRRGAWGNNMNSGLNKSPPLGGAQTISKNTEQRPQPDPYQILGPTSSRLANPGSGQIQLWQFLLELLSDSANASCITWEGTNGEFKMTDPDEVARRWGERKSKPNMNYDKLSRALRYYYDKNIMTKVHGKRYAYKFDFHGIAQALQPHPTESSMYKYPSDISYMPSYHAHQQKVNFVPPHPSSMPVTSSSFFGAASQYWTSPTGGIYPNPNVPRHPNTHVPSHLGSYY
In short: (§1)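 Pools of DNA-barcoded human transcription factors, expressed in yeast as GST fusions on glutathione beads and combined with a tag-only sample, were incubated with 200 nmole of a 16-mer random double-stranded DNA library. Incubation took 30 min at room temperature in Tris/NaCl/DTT/glycerol buffer and was followed by washing, 0.1% formaldehyde crosslinking, proximity ligation (BsaI/T4 ligase, 1 h, 37 °C), PCR amplification and sequencing on an Illumina NextSeq500. Binding signal is the ratio of a hexamer's read frequency for a factor to its frequency for the tag-only sample.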

ELK1 = biological target: T2, ELK1 (Homo sapiens, UniProt P19419 1-428); conditions: protein: recombinant; tags: N-terminal GST; dsDNA, one strand shown
T2 sequence: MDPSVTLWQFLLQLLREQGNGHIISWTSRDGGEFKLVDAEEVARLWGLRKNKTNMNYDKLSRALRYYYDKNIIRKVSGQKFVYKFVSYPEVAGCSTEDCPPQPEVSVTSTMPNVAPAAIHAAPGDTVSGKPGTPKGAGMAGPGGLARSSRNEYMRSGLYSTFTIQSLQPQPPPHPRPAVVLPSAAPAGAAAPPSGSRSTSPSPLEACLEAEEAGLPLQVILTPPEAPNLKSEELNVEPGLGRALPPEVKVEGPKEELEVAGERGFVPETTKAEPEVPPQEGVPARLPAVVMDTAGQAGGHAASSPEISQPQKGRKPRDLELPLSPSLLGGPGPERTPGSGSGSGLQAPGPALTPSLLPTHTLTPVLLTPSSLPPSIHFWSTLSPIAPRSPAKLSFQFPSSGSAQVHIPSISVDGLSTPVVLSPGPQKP
In short: as §1

GABPA = biological target: T3, GABPA (Homo sapiens, UniProt Q06546 1-454); conditions: protein: recombinant; tags: N-terminal GST; dsDNA, one strand shown
T3 sequence: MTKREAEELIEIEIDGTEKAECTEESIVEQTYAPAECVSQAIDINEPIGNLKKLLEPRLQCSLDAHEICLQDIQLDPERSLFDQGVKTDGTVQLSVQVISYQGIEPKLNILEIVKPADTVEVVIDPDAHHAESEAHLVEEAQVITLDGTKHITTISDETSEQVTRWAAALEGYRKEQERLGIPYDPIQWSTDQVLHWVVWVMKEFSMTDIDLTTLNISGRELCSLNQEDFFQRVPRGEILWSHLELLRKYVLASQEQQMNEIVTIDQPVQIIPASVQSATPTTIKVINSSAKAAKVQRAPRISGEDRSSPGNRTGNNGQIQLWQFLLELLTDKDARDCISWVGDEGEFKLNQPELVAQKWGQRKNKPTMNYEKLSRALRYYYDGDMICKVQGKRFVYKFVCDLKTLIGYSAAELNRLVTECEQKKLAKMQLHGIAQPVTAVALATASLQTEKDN
In short: as §1

ERG = biological target: T4, ERG (Homo sapiens, UniProt P11308 1-479); conditions: protein: recombinant; tags: N-terminal GST; dsDNA, one strand shown
T4 sequence: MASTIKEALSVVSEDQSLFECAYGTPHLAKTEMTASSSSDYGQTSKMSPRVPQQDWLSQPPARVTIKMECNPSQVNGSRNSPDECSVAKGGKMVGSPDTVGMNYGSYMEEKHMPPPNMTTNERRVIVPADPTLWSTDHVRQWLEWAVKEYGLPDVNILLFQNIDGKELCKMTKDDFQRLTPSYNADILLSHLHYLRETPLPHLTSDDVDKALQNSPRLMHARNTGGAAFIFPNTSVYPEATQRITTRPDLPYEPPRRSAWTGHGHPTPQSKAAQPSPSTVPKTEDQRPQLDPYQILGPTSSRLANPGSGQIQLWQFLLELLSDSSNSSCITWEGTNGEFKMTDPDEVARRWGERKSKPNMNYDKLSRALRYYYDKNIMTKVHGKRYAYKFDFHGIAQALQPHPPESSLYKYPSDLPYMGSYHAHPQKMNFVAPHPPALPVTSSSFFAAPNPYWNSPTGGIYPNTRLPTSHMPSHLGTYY
In short: as §1

ELF1 = ELF1 (Homo sapiens, UniProt P32519 1-619); conditions: protein: recombinant; tags: N-terminal GST; dsDNA, one strand shown
Sequence of ELF1 (P32519 whole entry): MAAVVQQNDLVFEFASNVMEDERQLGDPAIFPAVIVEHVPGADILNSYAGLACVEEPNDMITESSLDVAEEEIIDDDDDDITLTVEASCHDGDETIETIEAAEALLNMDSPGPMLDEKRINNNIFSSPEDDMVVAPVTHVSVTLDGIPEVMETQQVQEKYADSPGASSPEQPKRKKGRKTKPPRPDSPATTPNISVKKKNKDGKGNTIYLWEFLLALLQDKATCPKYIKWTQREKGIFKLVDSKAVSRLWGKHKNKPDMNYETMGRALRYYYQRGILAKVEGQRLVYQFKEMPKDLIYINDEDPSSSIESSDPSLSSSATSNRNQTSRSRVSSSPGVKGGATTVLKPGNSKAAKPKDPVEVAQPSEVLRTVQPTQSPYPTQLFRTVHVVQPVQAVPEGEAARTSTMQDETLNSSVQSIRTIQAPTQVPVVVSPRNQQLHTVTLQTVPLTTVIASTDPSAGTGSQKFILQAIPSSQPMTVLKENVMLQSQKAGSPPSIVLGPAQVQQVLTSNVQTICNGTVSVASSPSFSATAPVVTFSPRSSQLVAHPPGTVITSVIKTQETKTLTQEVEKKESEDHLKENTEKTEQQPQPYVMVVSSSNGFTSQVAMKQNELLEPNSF
In short: as §1

EHF = biological target: T5, EHF (Homo sapiens, UniProt Q9NZC4 1-300); conditions: protein: recombinant; tags: N-terminal GST; dsDNA, one strand shown
T5 sequence: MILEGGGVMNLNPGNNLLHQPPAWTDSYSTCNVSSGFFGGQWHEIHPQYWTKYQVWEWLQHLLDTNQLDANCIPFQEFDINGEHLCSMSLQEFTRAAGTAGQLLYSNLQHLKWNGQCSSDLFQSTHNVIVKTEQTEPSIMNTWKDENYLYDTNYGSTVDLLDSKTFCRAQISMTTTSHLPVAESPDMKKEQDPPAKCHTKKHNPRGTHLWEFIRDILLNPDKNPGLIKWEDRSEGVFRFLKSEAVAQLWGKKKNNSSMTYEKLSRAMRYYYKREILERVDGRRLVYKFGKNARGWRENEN
In short: as §1

SPI1 = SPI1 (Homo sapiens, UniProt P17947 1-270); conditions: protein: recombinant; tags: N-terminal GST; dsDNA, one strand shown
In short: as §1

SPIB = SPIB (Homo sapiens, UniProt Q01892 1-262); conditions: protein: recombinant; tags: N-terminal GST; dsDNA, one strand shown
Sequence of SPIB (Q01892 whole entry): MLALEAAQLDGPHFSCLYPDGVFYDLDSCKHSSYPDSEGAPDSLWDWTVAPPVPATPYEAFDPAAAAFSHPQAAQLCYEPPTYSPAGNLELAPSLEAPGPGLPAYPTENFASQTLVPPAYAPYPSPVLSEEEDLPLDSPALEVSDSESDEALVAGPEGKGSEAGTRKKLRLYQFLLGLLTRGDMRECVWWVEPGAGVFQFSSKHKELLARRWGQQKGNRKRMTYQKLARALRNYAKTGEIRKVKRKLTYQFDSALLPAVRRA
In short: as §1

ELK3 = biological target: T6, ELK3 (Homo sapiens, UniProt P41970 1-407); conditions: protein: recombinant; tags: N-terminal GST; dsDNA, one strand shown
T6 sequence: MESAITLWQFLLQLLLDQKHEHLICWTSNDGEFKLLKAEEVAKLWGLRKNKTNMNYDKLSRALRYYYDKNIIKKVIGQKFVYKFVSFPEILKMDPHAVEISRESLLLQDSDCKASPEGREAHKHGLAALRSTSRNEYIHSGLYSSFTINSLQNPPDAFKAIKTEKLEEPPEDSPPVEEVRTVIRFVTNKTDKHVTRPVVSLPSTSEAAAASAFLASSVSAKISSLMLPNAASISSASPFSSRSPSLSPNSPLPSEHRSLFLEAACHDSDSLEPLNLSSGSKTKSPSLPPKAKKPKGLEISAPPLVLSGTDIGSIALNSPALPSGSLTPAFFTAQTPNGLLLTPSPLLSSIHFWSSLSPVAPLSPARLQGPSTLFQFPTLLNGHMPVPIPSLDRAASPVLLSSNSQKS
In short: as §1

FEV = biological target: T7, FEV (Homo sapiens, UniProt Q99581 1-238); conditions: protein: recombinant; tags: N-terminal GST; dsDNA, one strand shown
T7 sequence: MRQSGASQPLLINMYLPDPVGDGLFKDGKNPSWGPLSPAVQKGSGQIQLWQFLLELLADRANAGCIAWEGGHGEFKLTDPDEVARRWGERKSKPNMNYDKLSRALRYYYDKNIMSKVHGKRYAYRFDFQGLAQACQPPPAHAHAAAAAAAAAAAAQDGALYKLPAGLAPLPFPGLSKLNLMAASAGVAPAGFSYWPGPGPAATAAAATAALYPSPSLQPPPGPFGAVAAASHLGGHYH
In short: as §1

ETV5 = ETV5 (Homo sapiens, UniProt P41161 1-510); conditions: protein: recombinant; tags: N-terminal GST; dsDNA, one strand shown
Sequence of ETV5 (P41161 whole entry): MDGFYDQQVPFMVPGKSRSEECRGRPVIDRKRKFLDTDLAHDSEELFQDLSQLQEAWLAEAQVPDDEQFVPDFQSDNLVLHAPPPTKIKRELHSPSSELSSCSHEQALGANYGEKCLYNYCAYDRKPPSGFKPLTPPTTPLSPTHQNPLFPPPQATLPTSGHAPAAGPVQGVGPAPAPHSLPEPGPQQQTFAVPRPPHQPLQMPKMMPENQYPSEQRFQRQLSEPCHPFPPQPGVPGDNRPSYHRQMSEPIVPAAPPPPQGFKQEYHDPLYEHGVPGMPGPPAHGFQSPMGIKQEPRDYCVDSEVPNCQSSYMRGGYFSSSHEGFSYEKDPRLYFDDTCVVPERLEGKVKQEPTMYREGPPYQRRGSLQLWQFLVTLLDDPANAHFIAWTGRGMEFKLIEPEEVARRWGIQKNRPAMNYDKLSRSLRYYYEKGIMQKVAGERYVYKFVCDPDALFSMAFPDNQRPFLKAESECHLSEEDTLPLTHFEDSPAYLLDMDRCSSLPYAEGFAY
In short: as §1

HSF1 = HSF1 (Homo sapiens, UniProt Q00613 1-529); conditions: protein: recombinant; tags: N-terminal GST; chain copies: 3; dsDNA, one strand shown
Sequence of HSF1 (Q00613 whole entry): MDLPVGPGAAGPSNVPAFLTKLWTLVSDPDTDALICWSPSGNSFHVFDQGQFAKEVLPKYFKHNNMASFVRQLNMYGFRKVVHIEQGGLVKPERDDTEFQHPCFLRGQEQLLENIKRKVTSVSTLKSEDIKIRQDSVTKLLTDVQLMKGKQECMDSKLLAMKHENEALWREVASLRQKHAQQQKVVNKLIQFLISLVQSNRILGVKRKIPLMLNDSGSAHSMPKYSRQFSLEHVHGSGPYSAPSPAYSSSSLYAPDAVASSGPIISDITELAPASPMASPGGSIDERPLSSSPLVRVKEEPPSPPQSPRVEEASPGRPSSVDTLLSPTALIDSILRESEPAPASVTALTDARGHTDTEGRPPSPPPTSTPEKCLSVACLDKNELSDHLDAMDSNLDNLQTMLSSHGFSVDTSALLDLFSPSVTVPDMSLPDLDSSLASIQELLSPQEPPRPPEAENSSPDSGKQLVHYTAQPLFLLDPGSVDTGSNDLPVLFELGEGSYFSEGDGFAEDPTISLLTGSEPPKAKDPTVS
In short: as §1

SPIC = biological target: T8, SPIC (Homo sapiens, UniProt Q8N5J4 1-248); conditions: protein: recombinant; tags: N-terminal GST; dsDNA, one strand shown
T8 sequence: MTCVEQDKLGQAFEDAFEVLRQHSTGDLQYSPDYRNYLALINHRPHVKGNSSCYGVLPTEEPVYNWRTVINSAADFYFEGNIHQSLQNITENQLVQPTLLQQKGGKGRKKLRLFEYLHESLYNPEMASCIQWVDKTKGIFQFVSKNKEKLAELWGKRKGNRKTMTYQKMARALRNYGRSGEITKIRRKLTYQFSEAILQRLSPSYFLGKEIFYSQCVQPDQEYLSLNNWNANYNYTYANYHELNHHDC
In short: as §1

ELF4 = ELF4 (Homo sapiens, UniProt Q99607 1-663); conditions: protein: recombinant; tags: N-terminal GST; dsDNA, one strand shown
Sequence of ELF4 (Q99607 whole entry): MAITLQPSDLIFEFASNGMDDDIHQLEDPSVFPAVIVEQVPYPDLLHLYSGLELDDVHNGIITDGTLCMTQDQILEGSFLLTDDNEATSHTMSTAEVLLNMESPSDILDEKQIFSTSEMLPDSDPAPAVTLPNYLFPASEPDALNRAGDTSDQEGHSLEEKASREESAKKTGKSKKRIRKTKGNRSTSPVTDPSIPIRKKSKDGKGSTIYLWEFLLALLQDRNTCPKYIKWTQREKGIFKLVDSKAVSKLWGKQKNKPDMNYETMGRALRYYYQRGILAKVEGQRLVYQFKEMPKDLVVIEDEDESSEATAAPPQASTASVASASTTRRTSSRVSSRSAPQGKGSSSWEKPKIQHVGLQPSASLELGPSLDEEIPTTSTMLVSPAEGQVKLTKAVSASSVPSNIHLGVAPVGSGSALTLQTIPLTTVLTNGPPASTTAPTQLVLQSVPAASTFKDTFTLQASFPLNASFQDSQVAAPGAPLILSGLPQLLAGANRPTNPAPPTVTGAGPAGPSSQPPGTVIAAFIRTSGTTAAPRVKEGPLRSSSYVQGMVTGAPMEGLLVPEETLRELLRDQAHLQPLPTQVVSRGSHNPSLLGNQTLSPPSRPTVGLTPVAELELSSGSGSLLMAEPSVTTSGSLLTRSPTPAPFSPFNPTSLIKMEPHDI
In short: as §1

ELK4 = biological target: T9, ELK4 (Homo sapiens, UniProt P28324-2 1-405); conditions: protein: recombinant; tags: N-terminal GST; dsDNA, one strand shown
T9 sequence: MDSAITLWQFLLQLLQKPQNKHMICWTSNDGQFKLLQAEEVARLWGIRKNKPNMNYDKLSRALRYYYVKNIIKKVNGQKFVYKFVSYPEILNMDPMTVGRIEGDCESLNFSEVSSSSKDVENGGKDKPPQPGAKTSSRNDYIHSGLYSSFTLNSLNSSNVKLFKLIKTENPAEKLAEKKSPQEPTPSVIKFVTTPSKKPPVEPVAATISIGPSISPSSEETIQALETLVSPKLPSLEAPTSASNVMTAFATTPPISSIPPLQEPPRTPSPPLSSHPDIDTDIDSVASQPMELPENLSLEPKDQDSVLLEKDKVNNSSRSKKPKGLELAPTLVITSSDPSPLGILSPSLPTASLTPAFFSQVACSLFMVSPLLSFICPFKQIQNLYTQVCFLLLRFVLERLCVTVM
In short: as §1

ETV2 = biological target: T10, ETV2 (Homo sapiens, UniProt O00321 1-342); conditions: protein: recombinant; tags: N-terminal GST; dsDNA, one strand shown
T10 sequence: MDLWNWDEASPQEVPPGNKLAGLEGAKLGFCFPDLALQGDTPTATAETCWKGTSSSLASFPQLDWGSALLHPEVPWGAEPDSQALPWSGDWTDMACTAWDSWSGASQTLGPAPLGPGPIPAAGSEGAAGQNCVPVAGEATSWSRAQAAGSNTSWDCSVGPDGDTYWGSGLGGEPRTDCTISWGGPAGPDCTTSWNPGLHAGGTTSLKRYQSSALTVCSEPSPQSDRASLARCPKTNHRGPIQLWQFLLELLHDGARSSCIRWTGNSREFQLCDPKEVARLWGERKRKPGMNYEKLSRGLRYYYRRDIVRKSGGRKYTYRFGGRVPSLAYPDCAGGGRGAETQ
In short: as §1

ELF3 = biological target: T11, ELF3 (Homo sapiens, UniProt P78545 1-371); conditions: protein: recombinant; tags: N-terminal GST; dsDNA, one strand shown
T11 sequence: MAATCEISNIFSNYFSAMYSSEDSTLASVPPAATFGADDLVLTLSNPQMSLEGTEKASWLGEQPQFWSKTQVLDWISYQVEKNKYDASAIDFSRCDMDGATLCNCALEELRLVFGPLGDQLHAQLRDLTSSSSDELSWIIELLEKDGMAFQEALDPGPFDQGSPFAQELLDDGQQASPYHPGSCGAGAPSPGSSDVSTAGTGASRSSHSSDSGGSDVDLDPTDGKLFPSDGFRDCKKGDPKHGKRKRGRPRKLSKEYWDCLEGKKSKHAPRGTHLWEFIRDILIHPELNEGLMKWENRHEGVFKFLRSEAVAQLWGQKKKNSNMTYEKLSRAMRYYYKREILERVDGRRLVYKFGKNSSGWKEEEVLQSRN
In short: as §1

CRX = CRX (Homo sapiens, UniProt O43186 1-299); conditions: protein: recombinant; tags: N-terminal GST; dsDNA, one strand shown
Sequence of CRX (O43186 whole entry): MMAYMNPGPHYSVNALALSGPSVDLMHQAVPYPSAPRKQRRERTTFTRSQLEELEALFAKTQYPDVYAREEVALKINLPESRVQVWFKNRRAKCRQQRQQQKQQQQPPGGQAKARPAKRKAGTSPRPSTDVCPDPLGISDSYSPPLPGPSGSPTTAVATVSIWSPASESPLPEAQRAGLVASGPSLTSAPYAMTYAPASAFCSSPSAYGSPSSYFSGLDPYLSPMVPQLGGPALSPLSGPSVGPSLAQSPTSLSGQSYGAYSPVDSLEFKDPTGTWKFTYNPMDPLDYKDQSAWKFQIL
In short: as §1

ETV1 = ETV1 (Homo sapiens, UniProt P50549 1-477); conditions: protein: recombinant; tags: N-terminal GST; dsDNA, one strand shown
Sequence of ETV1 (P50549 whole entry): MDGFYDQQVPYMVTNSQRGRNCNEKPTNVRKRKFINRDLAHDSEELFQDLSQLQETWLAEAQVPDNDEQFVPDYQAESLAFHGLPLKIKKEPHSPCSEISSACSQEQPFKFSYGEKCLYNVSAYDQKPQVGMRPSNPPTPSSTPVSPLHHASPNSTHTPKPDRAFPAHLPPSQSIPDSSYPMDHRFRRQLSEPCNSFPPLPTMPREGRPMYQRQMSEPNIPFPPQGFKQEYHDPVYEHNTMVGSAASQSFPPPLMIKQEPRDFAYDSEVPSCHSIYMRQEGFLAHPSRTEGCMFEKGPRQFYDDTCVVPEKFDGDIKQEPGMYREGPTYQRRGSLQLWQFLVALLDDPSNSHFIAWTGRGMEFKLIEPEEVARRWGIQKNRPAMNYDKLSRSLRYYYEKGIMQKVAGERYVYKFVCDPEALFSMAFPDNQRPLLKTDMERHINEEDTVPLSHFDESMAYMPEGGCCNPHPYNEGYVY
In short: as §1

CTTACC
binding signal (FLI1): 1.21 fold enrichment (6-mer frequency, TF over GST control)
binding signal (ELK1): 1.22 fold enrichment (6-mer frequency, TF over GST control)
binding signal (GABPA): 1.26 fold enrichment (6-mer frequency, TF over GST control)
binding signal (ERG): 1.24 fold enrichment (6-mer frequency, TF over GST control)
binding signal (ELF1): 1.24 fold enrichment (6-mer frequency, TF over GST control)
binding signal (EHF): 1.17 fold enrichment (6-mer frequency, TF over GST control)
binding signal (SPI1): 1.34 fold enrichment (6-mer frequency, TF over GST control)
binding signal (SPIB): 1.32 fold enrichment (6-mer frequency, TF over GST control)
binding signal (ELK3): 1.26 fold enrichment (6-mer frequency, TF over GST control)
binding signal (FEV): 1.25 fold enrichment (6-mer frequency, TF over GST control)
binding signal (ETV5): 1.21 fold enrichment (6-mer frequency, TF over GST control)
binding signal (HSF1): 1.26 fold enrichment (6-mer frequency, TF over GST control)
binding signal (SPIC): 1.34 fold enrichment (6-mer frequency, TF over GST control)
binding signal (ELF4): 1.25 fold enrichment (6-mer frequency, TF over GST control)
binding signal (ELK4): 1.27 fold enrichment (6-mer frequency, TF over GST control)
binding signal (ETV2): 1.27 fold enrichment (6-mer frequency, TF over GST control)
binding signal (ELF3): 1.27 fold enrichment (6-mer frequency, TF over GST control)
binding signal (CRX): 1.58 fold enrichment (6-mer frequency, TF over GST control)
binding signal (ETV1): 1.28 fold enrichment (6-mer frequency, TF over GST control)

— publication PMC7862700, “An all-to-all approach to the identification of sequence-specific readers for epigenetic DNA modifications on cytosine”
